Values joined by “and” are separate entries in the source; they are usually repeats but may differ in a detail not shown here. Equal entries are not always repeated. Out of some 5,500 compounds screened, about 2,000 (36%) were called active. About 18% were inconclusive and are not listed. No stated cut-off is given here; in the data, active means normalized growth mostly below about 0.91 (no sharp cut-off); inconclusive means no clear call, values can overlap the other calls; inactive means mostly above about 0.92. This is one part of the list.
Assay: chemical genetic growth profiling, strain panel (AID 1159580);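 further: tested at 20 µM; growth read once vehicle control cultures reached saturation at 30 °C; 1 = growth at the plate median or of vehicle wells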
Conditions: S. cerevisiae deletion strains, growth OD

Measured: normalized growth

Cc1ccc(S(=O)(=O)NC(=O)NN2CC3CCCC3C2)cc1 (configuration not stated)
inactive: locus YAL013W, strain DEP1, stronger effect = lower value 1.01 | locus YAL021C, strain ccr4, stronger effect = lower value 0.996 | locus YAL026C, strain drs2, stronger effect = lower value 0.979 | locus YAL030W, strain snc1, stronger effect = lower value 0.982 | locus YBL061C, strain skt5, stronger effect = lower value 0.981 | locus YBR009C, strain hhf1, stronger effect = lower value 0.976 | locus YBR021W, strain FUR4, stronger effect = lower value 1.01 | locus YBR023C, strain chs3, stronger effect = lower value 0.973 | locus YBR171W, strain sec66, stronger effect = lower value 0.995 | locus YBR229C, strain ROT2, stronger effect = lower value 1.01 | locus YBR231C, strain swc5, stronger effect = lower value 0.984 | locus YBR279W, strain paf1, stronger effect = lower value 0.987 | locus YCL011C, strain gbp2, stronger effect = lower value 0.961 | locus YCL016C, strain dcc1, stronger effect = lower value 0.98 | locus YCL029C, strain bik1, stronger effect = lower value 1.01 | locus YCL069W, strain vba3, stronger effect = lower value 0.993 | locus YCR088W, strain abp1, stronger effect = lower value 0.972 | locus YDL005C, strain med2, stronger effect = lower value 0.98 | locus YDL035C, strain GPR1, stronger effect = lower value 0.946 | locus YDL040C, strain nat1, stronger effect = lower value 0.984 | locus YDL074C, strain BRE1, stronger effect = lower value 1.01 | locus YDL101C, strain DUN1, stronger effect = lower value 1.02 | locus YDL134C, strain PPH21, stronger effect = lower value 0.962 | locus YDL185W, strain tfp1, stronger effect = lower value 1.02 | locus YDL192W, strain arf1, stronger effect = lower value 1.01 | locus YDR001C, strain nth1, stronger effect = lower value 0.968 | locus YDR069C, strain doa4, stronger effect = lower value 0.99 | locus YDR101C, strain arx1, stronger effect = lower value 1 | locus YDR137W, strain rgp1, stronger effect = lower value 0.89 | locus YDR159W, strain sac3, stronger effect = lower value 0.991 | locus YDR162C, strain NBP2, stronger effect = lower value 0.994 | locus YDR195W, strain ref2 0.975 | locus YDR297W, strain sur2, stronger effect = lower value 0.975 | locus YDR318W, strain mcm21, stronger effect = lower value 1.01 | locus YDR334W, strain swr1, stronger effect = lower value 0.959 | locus YDR335W, strain msn5, stronger effect = lower value 0.979 | locus YDR388W, stronger effect = lower value 1.01 | locus YDR392W, strain spt3, stronger effect = lower value 0.974 | locus YDR502C, strain sam2, stronger effect = lower value 0.997 | locus YEL003W, strain gim4, stronger effect = lower value 0.968 | locus YEL037C, strain rad23, stronger effect = lower value 0.986 | locus YEL061C, strain CIN8 (second series), stronger effect = lower value 0.955 | locus YEL061C, strain CIN8, stronger effect = lower value 1 | locus YER015W, strain faa2, stronger effect = lower value 0.975 | locus YER016W, strain bim1, stronger effect = lower value 0.995 | locus YER110C, stronger effect = lower value 1.02 | locus YER111C, strain swi4, stronger effect = lower value 0.972 | locus YER155C, strain BEM2 (second series), stronger effect = lower value 0.977 | locus YER155C, strain BEM2, stronger effect = lower value 1 | locus YER167W, strain BCK2, stronger effect = lower value 1 | locus YFR010W, strain ubp6, stronger effect = lower value 0.986 | locus YGL078C, strain dbp3, stronger effect = lower value 1.01 | locus YGL086W, strain mad1, stronger effect = lower value 0.984 | locus YGL167C, strain pmr1, stronger effect = lower value 0.982 | locus YGL173C, strain kem1, stronger effect = lower value 1 | locus YGL227W, strain vid30, stronger effect = lower value 0.969 | locus YGL240W, strain doc1, stronger effect = lower value 0.969 | locus YGL248W, strain PDE1, stronger effect = lower value 0.995 | locus YGL253W, strain hxk2, stronger effect = lower value 0.987 | locus YGR135W, strain pre9, stronger effect = lower value 1.03 | locus YGR229C, strain SMI1, stronger effect = lower value 1.01 | locus YGR252W, strain gcn5, stronger effect = lower value 1.05 | locus YHR013C, strain ard1, stronger effect = lower value 0.967 | locus YHR027C, strain rpn1, stronger effect = lower value 0.983 | locus YHR030C, strain SLT2, stronger effect = lower value 1 and 0.961 | locus YHR079C, strain IRE1 (second series), stronger effect = lower value 1.01 | locus YHR079C, strain IRE1, stronger effect = lower value 0.966 | locus YHR094C, strain hxt1, stronger effect = lower value 1.01 | locus YHR129C, strain ARP1, stronger effect = lower value 0.992 | locus YHR142W, strain chs7, stronger effect = lower value 0.98 | locus YHR200W, strain rpn10, stronger effect = lower value 1.01 | locus YIL066C, strain RNR3, stronger effect = lower value 1 | locus YIL073C, strain SPO22, stronger effect = lower value 1.05 | locus YIL125W, strain kgd1, stronger effect = lower value 1.01 | locus YIR030C, strain dcg1, stronger effect = lower value 1.03 | locus YJL092W, strain hpr5, stronger effect = lower value 0.954 | locus YJL095W, strain BCK1 (second series), stronger effect = lower value 0.973 | locus YJL095W, strain BCK1, stronger effect = lower value 1.02 and 0.973 | locus YJL115W, strain asf1, stronger effect = lower value 0.945 | locus YJL129C, strain trk1, stronger effect = lower value 0.954 | locus YJL134W, strain LCB3, stronger effect = lower value 1 | locus YJL154C, strain vps35, stronger effect = lower value 0.97 | locus YJL164C, strain tpk1, stronger effect = lower value 0.97 | locus YJL166W, strain qcr8, stronger effect = lower value 0.981 | locus YJL168C, strain set2, stronger effect = lower value 1.01 | locus YJL187C, strain SWE1 (second series), stronger effect = lower value 1 | locus YJL187C, strain SWE1, stronger effect = lower value 0.989

Reference: PubChem BioAssay AID1159580 (chemical genetic matrix, 2015)
